Data published in PubChem BioAssay (Tox21).
Results filed as inconclusive are left out. Calls of active or inactive are those of the source. Calls come from the whole dose curve.

Experiments:
[1] = biological target: Acetylcholinesterase (Homo sapiens) (UniProt P22303); assay: Acetylcholinesterase (AChE) small molecule antagonists: colormetric cell-based qHTS assay (AID 1347395); note: nearly all actives have a fitted effect of over 30% in size
In short: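 Neuroblastoma line SH-SY5Y supplied the enzyme; cells were preincubated with compound for 30 min at 37 C and 5% CO2. Acetylthiocholine with DTNB was then added for 90 min at 37 C, and thiocholine was measured by colour.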

[2] = biological target: Acetylcholinesterase (Homo sapiens) (UniProt P22303); assay: Acetylcholinesterase (AChE) small molecule antagonists: enzyme-based qHTS assay (AID 1347397); conditions: Potency: AChE enzyme activity inhibition; outcome: AChE enzyme activity inhibition; note: nearly all actives have a fitted effect of over 55% in size
In short: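 Recombinant human AChE (50 mU/mL) preincubated with compound 30 min at room temperature; acetylthiocholine plus DTNB then added, and thiocholine formation read colorimetrically after 10 min at room temperature. DMSO served as vehicle control.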

[3] = biological target: Acetylcholinesterase (Homo sapiens) (UniProt P22303); assay: Acetylcholinesterase (AChE) small molecule antagonists: fluorescence cell-based qHTS assay (AID 1347398); conditions: Potency: AChE activity; outcome: AChE activity; note: nearly all actives have a fitted effect of over 50% in size
In short: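 SH-SY5Y cells (2000/well), attached overnight, incubated with compound 30 min at 37 C. Acetylthiocholine plus Thiolite Green then added for 40 min at room temperature. Thiocholine fluorescence (Ex/Em 490/520 nm) reports cellular AChE activity.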

[4] = biological target: Acetylcholinesterase (Homo sapiens) (UniProt P22303); assay: Acetylcholinesterase (AChE) small molecule antagonists: enzyme-based qHTS assay with human liver microsomes (AID 1347399); conditions: Potency: qHTS inhibition; outcome: qHTS inhibition; note: nearly all actives have a fitted effect of over 60% in size
In short: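 Recombinant human AChE (50 mU/mL in the enzyme mix) and human liver microsomes (0.25 mg/mL final) were preincubated with compound and NADPH (0.25 mg/mL final) for 30 min at 37 C. Acetylthiocholine/DTNB was then added; thiocholine was read colorimetrically after 10 min at room temperature.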

Measured: Potency

Sequence of Acetylcholinesterase (Homo sapiens) (P22303 whole entry, looked up): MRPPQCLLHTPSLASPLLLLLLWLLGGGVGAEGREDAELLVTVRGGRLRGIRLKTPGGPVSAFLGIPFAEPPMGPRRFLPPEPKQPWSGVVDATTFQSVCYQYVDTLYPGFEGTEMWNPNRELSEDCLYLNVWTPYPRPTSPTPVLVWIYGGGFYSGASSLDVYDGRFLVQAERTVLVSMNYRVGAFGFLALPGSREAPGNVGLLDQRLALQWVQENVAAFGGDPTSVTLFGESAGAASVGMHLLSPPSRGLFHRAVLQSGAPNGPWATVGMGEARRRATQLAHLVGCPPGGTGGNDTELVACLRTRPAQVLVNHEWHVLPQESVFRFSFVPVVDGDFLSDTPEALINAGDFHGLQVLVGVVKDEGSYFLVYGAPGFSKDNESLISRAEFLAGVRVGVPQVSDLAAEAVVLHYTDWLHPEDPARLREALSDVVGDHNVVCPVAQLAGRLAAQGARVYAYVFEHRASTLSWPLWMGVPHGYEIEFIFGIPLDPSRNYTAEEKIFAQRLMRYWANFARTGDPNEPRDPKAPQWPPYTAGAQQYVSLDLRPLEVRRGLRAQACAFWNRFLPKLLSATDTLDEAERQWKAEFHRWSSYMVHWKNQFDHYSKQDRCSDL

Cc1cc(C)c(O)c(C(C)(C)C)c1
inactive: all assays above

O=Cc1cccc(Br)c1
inactive: all assays above

CCCCCCCCCCCCCC(=O)OCC(O)CO (centres undefined)
inactive: all assays above

CCN(CC)CCOC(=O)C1(c2ccccc2)CCCC1
inactive: all assays above

CC(=O)Oc1ccc(C(C)=O)cc1
inactive: all assays above

C[N+]1(C)CCCC(OC(=O)C(O)(c2ccccc2)c2ccccc2)C1 (centres undefined)
inactive: all assays above

O=C(NN1CCCC1)NS(=O)(=O)c1ccc(Cl)cc1
inactive: all assays above

CCCO
inactive: all assays above

CC(=O)OCC(=O)[C@@]12OC(C)(C)O[C@@H]1C[C@H]1[C@@H]3C[C@H](F)C4=CC(=O)C=C[C@]4(C)[C@@]3(F)[C@@H](O)C[C@@]12C
inactive: all assays above

CCCCCCCCCC(C)=O
inactive: all assays above

CC[N+](CC)(CC)CCOC(=O)C(C1CCCC1)C1CCCC1
inactive: all assays above

CC[N+](C)(CC)CCOC(=O)C(O)(c1ccccc1)C1CCCCC1 (centres undefined)
inactive: all assays above

CCOC(=O)COc1cc(-n2ncc(C(F)(F)F)c(C)c2=O)c(F)cc1Cl
inactive: all assays above

CC(CC=O)CC(C)(C)C (centres undefined)
inactive: all assays above

CCCCCCCC/C=C\CCCCCCCC(=O)OCCO
inactive: all assays above

CC(C)(c1ccc(Oc2ccc3c(c2)C(=O)OC3=O)cc1)c1ccc(Oc2ccc3c(c2)C(=O)OC3=O)cc1
inactive: all assays above

CCN1CCOCC1
inactive: all assays above

Cc1ccc2c(Br)cc(Br)c(O)c2n1
inactive: all assays above

CO[Si](CCC1CCC2OC2C1)(OC)OC (centres undefined)
inactive: all assays above

CC[N+](CC)(CC)Cc1ccccc1
inactive: all assays above

CCn1nc(Cc2ccccc2)cc1C1CCN(C[C@H]2C[C@H](N(C)[C@@H](C(=O)O)C(C)C)C[C@@H]2c2cccc(F)c2)CC1
inactive: all assays above

CC(=O)Nc1ncc([N+](=O)[O-])s1
inactive: all assays above

CC(C)=CCC/C(C)=C/C=N/O
inactive: all assays above

CC[C@@H](N)CO
inactive: all assays above

COc1ccc2sc(C(=O)Nc3nnn[nH]3)c(OC(C)C)c2c1
inactive: all assays above

Nc1ccc(C(=O)OCC(O)CO)cc1 (centres undefined)
inactive: all assays above

CCCCCCC(O)CO (centres undefined)
inactive: all assays above

CCCCOc1ccc(N)cc1
inactive: all assays above

CC1=C(/C=C/C(C)=C/C=C/C(C)=C\C=O)C(C)(C)CCC1
inactive: all assays above

CC(C)CCCC(C)(C)O
inactive: all assays above

CCC1Nc2cc(Cl)c(S(N)(=O)=O)cc2S(=O)(=O)N1 (centres undefined)
inactive: all assays above

CO[C@@H]1COCC[C@@H]1N[C@@H]1CC[C@@](C(=O)N2CCc3ncc(C(F)(F)F)cc3C2)(C(C)C)C1
inactive: all assays above

CC1CCC(=O)C1=O (centres undefined)
inactive: all assays above

Cc1ccc(N/N=c2\c(=O)cc/c(=N\Nc3ccc(S(=O)(=O)O)cc3)c2=O)c(C)c1
inactive: all assays above

CC1=CC[C@@]23C[C@@H]1C(C)(C)[C@@H]2CC[C@H]3C
inactive: all assays above

CCCCOCCOC(=O)CCCCCCCCC(=O)OCCOCCCC
inactive: all assays above

OC[C@H]1O[C@@H](O[C@@H]2[C@@H](CO)O[C@](O)(CO)[C@H]2O)[C@H](O)[C@@H](O)[C@H]1O
inactive: all assays above

Cc1ccc(S(=O)(=O)C(I)I)cc1
inactive: all assays above

COc1ccc2cccc(CCNC(C)=O)c2c1
inactive: all assays above

C[C@@H](c1ncncc1F)C(O)(Cn1cncn1)c1ccc(F)cc1F (some centres undefined)
inactive: all assays above

CCOCC(C)O (centres undefined)
inactive: all assays above
